Screens from PubChem BioAssay.
Dyrk1A ADPGlo: blocks rat Dyrk1A kinase activity | Q63470 | ADP-Glo luminescence, NFATc1 peptide | inhibition, % at 12.5 µM | actives 0.43% (n = 310,000); in the data active = inhibition above about 50%;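 also: plate controls were vehicle with enzyme for no effect and no enzyme for full effect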
CDK5 inh: blocks human CDK5/p35 kinase activity | Q00535+Q15078 | Recombinant CDK5/p35, ADP-Glo luminescence, 60 min | inhibition, % at 10 µM | actives 0.01% (n = 330,000) | AID 488839;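 active = highest replicate inhibition of at least 50% and at least 75% of replicates reaching 50%; inconclusive = only one of the two criteria met; inactive = both criteria failed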;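 also: plate controls were DMSO neutral control for no effect and GW8510 at 10 µM for full effect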
Rtt109 Vps75: blocks Candida albicans Rtt109/Vps75 acetyltransferase activity; inhibition, % at 34.9 µM; purified Rtt109/Vps75, ThioGlo CoA-SH fluorescence, 4 h; actives 0.16% (n = 330,000); AID 540336;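 active = inhibition of at least 50% in every replicate; inconclusive = best replicate reaches 50% inhibition but some replicates fall short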
SMARCA2 activ: increases SMARCA2 function in MMTV reporter cells | MG213 cells, MMTV-luciferase reporter, dexamethasone, overnight | activation, % at 9.1 µM | actives 1% (n = 370,000); in the data active = activation above about 7.8%;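 also: 0% = vehicle wells and 100% = reference activator wells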
dFosB act: activators of mouse delta FosB homodimer; P13346; purified delta FosB, TAMRA-CDK5 oligo fluorescence polarization; percent of positive-control signal above neutral wells; activation, % at 25 µM; actives 0.99% (n = 340,000);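 active = mean activation above about 17%, with every replicate also reaching it, limit read from the data, passing the limit was not always enough; inconclusive = only one of the two conditions met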
Target sequence (P13346 whole entry, looked up): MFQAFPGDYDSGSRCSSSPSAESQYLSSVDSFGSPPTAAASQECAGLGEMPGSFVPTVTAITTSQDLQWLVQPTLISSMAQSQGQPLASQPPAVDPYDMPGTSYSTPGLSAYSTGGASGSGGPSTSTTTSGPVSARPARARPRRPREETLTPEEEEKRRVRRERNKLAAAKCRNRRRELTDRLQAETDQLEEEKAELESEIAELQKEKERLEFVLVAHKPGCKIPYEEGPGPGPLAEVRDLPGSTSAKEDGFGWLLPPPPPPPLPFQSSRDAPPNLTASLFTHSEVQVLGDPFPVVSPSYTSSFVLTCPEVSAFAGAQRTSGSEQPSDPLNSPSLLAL
esBAF inh: SWI/SNF esBAF complex inhibition. mouse ES cells, Bmi1-luciferase knock-in reporter, 24 h; 100% = twice the neutral-well signal. reporter increase, % at 12.5 µM. actives 2% (n = 350,000). AID 602393; in the data active = activation above about 40%; inconclusive = no clear call, values can overlap the other calls;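 also: 0% = median of the plate's neutral control wells and 100% = double that signal; a rise in the Bmi1 reporter signal indicates esBAF inhibition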
* hit, by the source's call; u = inconclusive; x = not tested or not shown. Rows were chosen to be rich in hits. Some 3.2% of all compounds tested hit in one or more screens of this group.

SMILES	Dyrk1A ADPGlo	CDK5 inh	Rtt109 Vps75	SMARCA2 activ	dFosB act	esBAF inh
Nc1nc2c(c(=O)[nH]1)C(c1ccccc1)C1=C(N2)c2ccccc2C1=O (stereo unspecified)	-9	3	2	2	3	x
NC(=O)C1CCCN(C(=O)c2ccc(-c3cccc(Cl)c3Cl)o2)C1 (stereo unspecified)	27	-2	1	0	-23	75*
Cc1ccc(C(=O)Nc2ccc3c(c2)OCO3)cc1S(=O)(=O)N1CCOCC1	1	-1	-2	1	-7	x
CO[C@@H]1CN(C)C(=O)c2cc(NC(C)=O)ccc2OC[C@H](C)N(C(=O)c2ccccn2)C[C@H]1C	x	x	x	x	x	-1
CC(=O)N1[C@H](CO)[C@@H](c2ccccc2)[C@@H]1CN(C)C(=O)c1ccccc1F	x	x	x	x	x	-4
COc1ccc(S(=O)(=O)N(C)C[C@@H]2Oc3ccc(NS(=O)(=O)c4cccs4)cc3C(=O)N([C@@H](C)CO)C[C@@H]2C)cc1	x	x	x	x	x	3
Cc1cc(NC(=O)c2ccccc2F)ncc1NC(=O)c1cccs1	1	1	2	2	-6	50*
COc1cccc(OCc2cc(C(=O)N3CCN(c4ccccc4O)CC3)no2)c1	1	-1	4	2	-13	49*
O=C(NNC(=O)c1cccc2ccccc12)c1ccc(Cl)cc1Cl	1	-1	2	3	3	61*
COCCNC(=O)C[C@H]1CC[C@H]2[C@@H](COc3ccc(NC(=O)CC(F)(F)F)cc3C(=O)N2C)O1	x	x	x	x	x	0
COc1cc(/C=N/N=C(/N)c2nonc2N)cc(Br)c1OCc1cccc(C)c1	0	0	-1	-7	-8	2
COc1cccc(C2/C(=C(/O)c3cnn(-c4ccccc4)c3C)C(=O)C(=O)N2CCN(C)C)c1OC (stereo unspecified)	7	0	4	0	-4	-10
Nc1nc(-c2ccc(Oc3ccccc3)cc2)cs1	-3	1	5	4	-4	68*
CCOC(=O)c1c(C)[nH]c(C(=O)COC(=O)C2(C)CC2(Cl)Cl)c1C (stereo unspecified)	4	1	-5	5	-8	76*
Cc1cccc2sc(NC(=O)C3CCCO3)nc12 (stereo unspecified)	9	1	1	2	-3	74*
Cc1noc(C)c1NC(=O)Nc1ccc2c(c1)C(=O)N([C@@H](C)CO)C[C@@H](C)[C@@H](CN(C)C(=O)Nc1ccc(C(F)(F)F)cc1)OCCCC[C@@H](C)O2	x	x	x	x	x	-6
CO[C@H]1CN(C)C(=O)c2ccc(NC(C)=O)cc2OC[C@H](C)N(C(=O)CC2CC2)C[C@H]1C	x	x	x	x	x	-3
COC(=O)CN1C(=O)S/C(=C/c2cc(C)n(C)c2C)C1=O	2	2	-2	3	-1	57*
O=C(NC1CCCCC1)C(c1ccc(O)c(O)c1)N(C(=O)Cn1nnc2ccccc21)c1cccc(O)c1 (stereo unspecified)	3	2	2	1	32*	x
Cc1csc(NC(=O)c2ccc(COc3ccccc3)o2)n1	5	1	-1	-3	-4	63*
C[C@@H]1CCCCO[C@@H](CN(C)C(=O)Nc2ccccc2)[C@H](C)CN([C@@H](C)CO)C(=O)c2cc(NC(=O)c3ccncc3)ccc2O1	x	x	x	x	x	7
COc1ccccc1S(=O)(=O)N1CC[C@H]2[C@H](CO)Nc3ccc(-c4ccc(F)cc4)cc3[C@H]21	x	x	x	x	x	-2
CN(C)c1ncnc2c1ncn2-c1ccccc1	x	1	-8	1	-2	59*
Cc1ccc2nc(-c3ccc(NC(=S)NC(=O)CC(C)C)cc3)sc2c1	3	2	2	0	3	73*
COc1cc(-c2cc(C(=O)Nc3cc(S(=O)(=O)N4CCOCC4)ccc3O)c3ccccc3n2)cc(OC)c1OC	-1	1	0	-3	3	-2
SMILES	Dyrk1A ADPGlo	CDK5 inh	Rtt109 Vps75	SMARCA2 activ	dFosB act	esBAF inh
Cc1noc(C(=O)Nc2cccc(Cl)c2)c1Cl	-1	0	-4	2	5	56*
O=C([C@@H]1[C@@H](CO)[C@@H]2Cn3c(cccc3=O)[C@H]1N2)N1CCc2ccccc2C1	x	x	x	x	x	-5
O=C1OC(NC(=O)c2ccccc2)C(n2cc(CO)nn2)=C1Cl (stereo unspecified)	5	3	193*	-3	-8	6
C[C@H]1CN([C@@H](C)CO)C(=O)Cc2cc(NC(=O)Nc3ccc(F)cc3)ccc2O[C@@H]1CN(C)Cc1ccc(Oc2ccccc2)cc1	x	x	x	x	x	-4
O=C(CN1C(=O)S/C(=C\C=C\c2ccccc2)C1=O)Nc1ccc(C(=O)O)cc1	5	3	32	-2	-8	4
C[C@H]1CN([C@@H](C)CO)C(=O)CCCn2cc(nn2)CO[C@H]1CN(C)C(=O)Nc1ccccc1C(F)(F)F	x	x	x	x	x	1
O=C(O)c1cccc(Nc2nc(-c3cc4ccccc4oc3=O)cs2)c1	10	0	-6	4	-14	51*
Cc1cccc(OCc2nc3ccccc3n2C)c1	x	0	-4	1	3	64*
COc1ccc(Nc2nc(N)c([N+](=O)[O-])c(NCc3ccccc3)n2)cc1	0	-2	12	-2	29*	x
CO[C@@H]1CN(C)C(=O)c2ccc(NC(=O)C3CCOCC3)cc2OC[C@@H](C)N(S(=O)(=O)c2ccc(C)cc2)C[C@H]1C	x	x	x	x	x	0
CC(=O)NNc1ncnc2c1cnn2-c1ccc(C)c(C)c1	-4	-3	-27	0	-5	x
CCC(=O)Nc1ccc2c(c1)C(=O)N(C)C[C@@H](OC)[C@H](C)CN(Cc1ccncc1)[C@H](C)CO2	x	x	x	x	x	-5
CC(=O)Nc1ccc(NC(=O)C(C)OC(=O)c2ccc(S(=O)(=O)N3CCCCC3)cc2)cc1 (stereo unspecified)	-1	-1	6	0	58*	-6
c1ccc(CSc2ccc(-c3ccccn3)nn2)nc1	x	-1	1	4	-2	x
COc1ccc(NC(=O)Nc2ccc3c(c2)C(=O)N([C@@H](C)CO)C[C@@H](C)[C@H](CN(C)S(=O)(=O)c2ccc(C)cc2)OCCCC[C@@H](C)O3)cc1	x	x	x	x	x	6
CC1CCN(C(=O)Cn2nnc(-c3cccs3)n2)CC1	-2	-4	-3	1	1	48*
Cc1nc(SCc2ccccc2)nc2c1CCC2	4	-1	0	3	0	100*
C#CCSc1ncc(-c2ccccc2)cn1	-3	1	-5	2	-5	73*
CSc1ccccc1OCc1cc(C(=O)N(C)C(C)c2ccccn2)no1 (stereo unspecified)	-3	-3	2	3	-4	0
CCSc1nnc(-c2c[nH]c3ccccc23)o1	3	-1	1	x	0	49*
Cc1ccc(S(=O)(=O)N[C@@H]2CC[C@@H](CCn3cc(C4CCCC4)nn3)O[C@@H]2CO)cc1	x	x	x	x	x	10
